# Screening results: PubChem, Sanford-Burnham Center for Chemical Genomics
# Most compounds without a hit are left out; they make up all but 4% or so of the library.
# TROY NFkB inh: inhibitors of TROY-driven NF-kB signaling, primary screen, Q293 LMP1-TROYcd cells, NF-kB luciferase, uHTS; 360,000 compounds, 0.98% hits; AID 1347056, 2019; Q293 LMP1-TROYcd NF-kB luciferase reporter, 4 h; inhibition, % at 10 µM;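 active means compounds whose plate-normalised and pattern-corrected inhibition of the luciferase reporter signal at the single screening dose is 50% or more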
# Peg3 promoter: Peg3 promoter-driven luciferase inhibitors, primary screen, cell-based, HeLa, luciferase luminescence; HeLa PEG-Prom luciferase reporter, overnight; inhibition, % at 20 µM; 360,000 compounds, 1.7% hits; AID 588405, 2011;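 active means inhibition of at least 50% at 20 µM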
# KKLEB cytotox: cytotoxicity in KKLEB CF airway cells, primary screen, cytotoxicity control for CF NF-kB inhibitor project, cell-based, uHTS, fluorescence assay plates | activity change (cytotoxicity), % at 5 µM | KKLEB CF airway cells viability, ATPlite luminescence, overnight; stronger effect = lower value; cells stimulated with P. aeruginosa culture filtrate | 360,000 compounds, 0.36% hits;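 active means corrected activity change at or below -50% at 5 µM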
# CF NFkB block: inhibitors of PAF-induced NF-kB signaling, primary screen, cell-based, GFP fluorescence, uHTS | KKLEB NF-kB-GFP reporter, GFP fluorescence overnight | inhibition, % at 5 µM | 360,000 compounds, 0.86% hits | AID 588850, 2011;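 active means at least 50% inhibition at 5 µM, scaled per plate between neutral and stimulator controls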;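 further: PAF is a Pseudomonas aeruginosa culture filtrate used as stimulus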
# TWEAK Fn14 block: inhibitors of TWEAK-Fn14 signaling, primary screen, luciferase reporter cells, uHTS | TWEAK-stimulated Fn14 reporter cells, luciferase luminescence, 8 h | inhibition, % at 10 µM | 360,000 compounds, 2% hits | AID 1159606, 2016; in the data active means inhibition above about 50%
# HIF-2a block: HIF-2a reporter inhibitors, primary screen, luminescence, 786-0 RCC cells. 786-0 RCC cells HIF-2a reporter, luciferase luminescence, overnight. inhibition, % at 18.8 µM. 360,000 compounds, 0.72% hits;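 active means inhibition of the luminescence signal of 40% or more relative to plate controls, in a single-dose primary screen at 18.75 µM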
# A number is an active result; - = inactive; . = no result given.
SMILES,TROY NFkB inh,Peg3 promoter,KKLEB cytotox,CF NFkB block,TWEAK Fn14 block,HIF-2a block
Cc1cc(C(=O)CN2C(=O)NC(CC(C)C)C2=O)c(C)n1C1CC1 (configuration not stated),-,-,-,-,-,-
Cc1cc2oc(C(=O)Nc3ccc(S(=O)(=O)Nc4nccs4)cc3)cc(=O)c2cc1Cl,-,-,-,-,-,-
COCCNC(=O)C(c1ccc(C)cc1)N(Cc1cccs1)C(=O)CCC(=O)Nc1ccccn1 (configuration not stated),-,-,-,-,-,-
CCN(CC)c1ccc(C2NC(=O)c3ccccc3N2)cc1 (configuration not stated),77,-,-80,-,95,-
Cc1ccc2nc(-c3ccc(NC(=O)COC(=O)c4cncc(Br)c4)cc3)sc2c1,-,-,-,-,-,-
O=C(NCCc1ccc(Cl)cc1)c1ccc2c(c1)OCCO2,-,-,-,-,54,-
OCCNc1ncnc2c1c(-c1ccccc1)c(-c1ccccc1)n2Cc1ccco1,-,-,-,-,-,-
c1ccc2c(CCc3ccncc3)cccc2c1,-,-,-,-,-,-
Cc1sc2ncnc(N3CCC(C(=O)Nc4ccc(OC(F)F)c(Cl)c4)CC3)c2c1C,51,-,-,-,-,-
NNC(=O)Cn1c(-c2ccccc2)cc(=O)n2ncnc12,-,-,-,-,-,-
COc1cc2c3nnc(-c4ccc(F)cc4)c-3cn(Cc3ccc(C)cc3)c2cc1OC,-,65.6,-,-,-,-
CCOC(=O)C1=NNC(C(=O)c2ccc(C)cc2)C1c1ccc(OC)cc1 (configuration not stated),-,-,-,-,71.9,-
Cc1ccc2oc(C(F)(F)C(F)F)cc(=O)c2c1,-,-,-,-,-,-
NC(=O)c1ccc(Sc2nnc(-c3cccs3)n2CC2CCCO2)c([N+](=O)[O-])c1 (configuration not stated),-,-,-,-,-,-
Cc1cccc(C)c1OCC(=O)NNC(=O)c1ccoc1C,.,-,-,-,51,-
Cc1cccc(NC(=O)c2ccc(Cl)c(S(=O)(=O)N3CCc4ccccc43)c2)n1,-,-,-,-,58,-
COc1cccc(CNC(=O)CN(c2ccc(C(C)C)cc2)S(=O)(=O)c2c(C)noc2C)c1,-,-,-,-,-,-
O=C(Nc1cccc(C(F)(F)F)c1)c1scc2c1OCCO2,-,-,-,-,-,-
CCCc1nc2ccccc2c(C(=O)OCC(=O)Nc2ccc(S(=O)(=O)N3CCOCC3)cc2)c1CC,78.4,-,-,-,-,-
CN(C)CCNC(=O)c1ccccc1-c1cc2ccccc2c(=O)o1,-,-,-,-,-,-
COc1ccc(CCNC(=O)COc2nsnc2N2CCOCC2)cc1OC,-,-,-,-,-,-
O=C(COC(=O)c1ccccc1Cc1ccccc1)Nc1ccc(SC(F)F)cc1,-,-,-,-,-,-
CC(=O)Oc1cc2c3c(c1)/C(=C1/SC(=S)NC1=O)C(=O)N3C(C)(C)C=C2C,50,-,-,52,-,-
Cc1ccc2nc(Cl)c3nnnn3c2c1,84,111,-,71,-,-
CC(C)(c1ccccc1)c1ccc(OCCCN2CCNCC2)cc1,-,79,-,-,-,-
SMILES,TROY NFkB inh,Peg3 promoter,KKLEB cytotox,CF NFkB block,TWEAK Fn14 block,HIF-2a block
COc1c(C)cccc1C(=O)NC(=S)Nc1ccccc1N1CCCC1,67.6,-,-,-,56.5,-
COc1cc(C(=O)NC2CCN(C)CC2)ccc1Nc1ncc2c(n1)N(C1CCCC1)CCC(=O)N2C(C)C,-,69.4,-,-,-,-
COC(=O)C1=C(C)N(c2cccc(OC)c2)C(=O)/C1=C\c1ccco1,-,-,-,-,-,-
O=C(CCl)NCCNC(=O)c1cc(OCC(F)(F)F)ccc1OCC(F)(F)F,-,-,-,-,-,-
NC(N)=N/N=C(\N=Nc1ccccc1)c1ccc(Cl)cc1,-,90,-,-,-,-
C[C@]12c3[nH]c4ccc(Cl)cc4c3CCN1C(=O)[C@@H](CC(=O)NCCN1CCOCC1)C[C@@H]2C(=O)N1CCCCC1,-,-,-,-,-,-
Cn1nc(C(F)(F)F)c2cc(C(=O)Nc3ccc(F)cc3)sc21,-,-,-,-,-,-
CN(C)CCCNc1nc2cc(-c3cccc(C(F)(F)F)c3)sc2c(=O)n1C,-,96,-,-,-,-
Cc1ccc(C(=O)c2coc3ccc(O)cc23)cc1,-,-,-,-,55.9,-
Cc1ccc(Cn2ncc3c(N4CCN(C)CC4)ncnc32)cc1,-,-,-,-,-,-
CC1CCN(CCCCOc2ccc(C(C)(C)C)cc2)CC1,-,-,-,-,-,-
Cn1c(SCc2cccc(Br)c2)nnc1-c1ccncc1,-,-,-,-,-,-
Cc1noc(NS(=O)(=O)c2ccc(NC(=O)c3cnc4n(c3=O)CCS4)cc2)c1C,-,-,-,-,-,-
CC1=CC(=O)C(Sc2ccc(C)cc2)=CC1=O,-,60,-,80,-,-
CCN(CC)CCOC(=O)C(c1ccccc1)c1ccccc1,-,-,-91,-,-,-
CCC1CCCCN1CCCNC(=O)c1cn(CC)c2ccc(S(=O)(=O)N3CCc4ccccc4C3)cc2c1=O (configuration not stated),-,77,-,-,-,-
Cc1nc2c(-c3ccccc3)cnn2c(N)c1-c1ccccc1,77,-,-65,-,98,-
Cc1ccc(S(=O)(=O)N2CCN(C(=O)CSc3nccn3C)CC2)cc1,60,-,-,-,-,-
C/C(=N\NC(=O)c1n[nH]c2c1CCC2)c1ccco1,-,-,-,-,58.6,-
O=C(Nc1cc(Cl)ccc1O)c1snnc1-c1ccccc1,55,-,-,-,-,-
CC1CCCCC12NC(=O)N(CC(=O)N1CCN(S(=O)(=O)c3ccc(Cl)s3)CC1)C2=O (configuration not stated),-,-,-,-,-,-
Cc1ccc(S(=O)(=O)N2CCOCC2)cc1NC(=O)COc1ccc2c(C)cc(=O)oc2c1,-,-,-,-,-,-
CC(C)c1ccc(/C=C2\SC(=S)N(CCC(=O)N3CCCCC3CCO)C2=O)cc1 (configuration not stated),65,-,-,-,87,86
O=C(CSc1nc2ccccc2c(=O)[nH]1)Nc1ccc(S(=O)(=O)N2CCCC2)cc1,-,-,-,-,-,-
CC1=NN(c2nc(-c3ccc(C)cc3)cs2)C(=O)C1N=Nc1cccc(O)c1 (configuration not stated),-,-,-,-,50.0,-
